An excerpt weighted towards active compounds, which were near 8.3% of everything screened.
LASV entry inh = Lassa virus entry inhibition; Potency, µM (series often up to 37.9 µM), without a hit: top-dose activity change, negative = inhibition, usual class: inhibitors; hit rate 1.2% among 300,000; Lassa virus pseudotype entry inhibition, cell reporter; calls by dose curve; tested in HEK293 cells; further: potency means the concentration at half of the fitted maximal effect; nearly all actives have a fitted effect of over 50% in size
HCV inhibitor = HCV inhibition; Huh7.5.1 HCVcc-Cre infection, luciferase reporter, 44 h; Potency, µM (doses to about 41.8 µM), for inactives: top-dose activity change, negative = inhibition, usual class: inhibitors; hit rate 3.4% among 340,000; further: potency means the concentration at half of the fitted maximal effect
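Seed cells (1,000/well) for 4 h; treat with compound and infect with HCVcc-Cre, moi about 0.5. Incubate 44 h, then detect luciferase activity.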
HCMV inh = inhibitors of human cytomegalovirus; hit rate 4.5% among 410,000; AID 1259415; activity change, negative = inhibition, % at 57.5 µM; HFF cells, HCMV-luciferase reporter, 72 h; hits give low values; in the data active means activity change below about -60%; inconclusive means no clear call, values can overlap the other calls; inactive means above about -39%
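Cell-based, HFFs, 1000 cells/well, 16 h 37C; cpds in DMSO + HCMV-luc, MOI 1 PFU/cell; 72 h 37C; OneGlo luminescence after 5 min RT; norm. to buffer vs Salinomycin 10uM.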
Marburg entry inh = inhibitors of Marburg virus binding or cell entry; Marburg virus pseudotyped entry inhibition, cell reporter; Potency, µM (doses to about 37.8 µM), for inactives: at the highest dose activity change, negative = inhibition, hits mostly inhibitors; hit rate 1.8% among 300,000; AID 540276; calls by dose curve; tested in HEK293 cells; further: potency means the concentration at half of the fitted maximal effect
FBPA Giardia inh = inhibitors of Giardia lamblia fructose-1,6-bisphosphate aldolase | Potency, µM (series often up to 59.6 µM), inactives show top-dose activity, negative = inhibition, usual class: inhibitors | hit rate 0.71% among 290,000 | A8B2U2 | purified Giardia FBPA; further: potency means the concentration at half of the fitted maximal effect; nearly all actives have a fitted effect of over 55% in size
Target sequence (A8B2U2 whole entry, looked up): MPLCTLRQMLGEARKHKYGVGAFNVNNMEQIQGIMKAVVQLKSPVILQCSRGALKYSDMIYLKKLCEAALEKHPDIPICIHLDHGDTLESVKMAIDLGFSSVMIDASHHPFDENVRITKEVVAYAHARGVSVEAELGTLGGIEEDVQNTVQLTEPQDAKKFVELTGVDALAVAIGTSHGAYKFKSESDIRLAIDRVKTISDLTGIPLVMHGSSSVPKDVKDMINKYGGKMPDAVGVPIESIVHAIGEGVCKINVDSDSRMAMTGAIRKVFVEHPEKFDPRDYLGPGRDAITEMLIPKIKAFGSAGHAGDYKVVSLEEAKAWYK
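Giardia FBPA (40 nM reagent) was preincubated 10 min at RT with compound (up to 57.5 uM final), then substrate plus GAPDH/TPI/NAD/arsenate coupling system with diaphorase/resazurin was added; resorufin fluorescence (525/598 nm) was read after 20 min.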
FMDV inh = antivirals against foot and mouth disease virus | Potency, µM (doses to about 57.9 µM), for inactives: at the top dose activity change, negative = inhibition, usual class: inhibitors | FMDV antiviral cell-based qHTS | AID 1159524 | hit rate 1.2% among 410,000; calls by dose curve; tested in HEK293T cells; further: read-out not given here; potency means the concentration at half of the fitted maximal effect; nearly all actives have a fitted effect of over 45% in size
An asterisk follows results filed as active; [ ] = remark or other dose. Unless noted, the call rests on the fitted dose curve; in most records, active means well fitted curve in the direction sought with a large enough effect; inconclusive means small, poorly fitted or top-dose-only effect, or another doubt; inactive means no such curve, though single readings can be large; an effect the other way counts as inactive or inconclusive. On the % scale 0 is the no-effect control and ±100 the full control effect.

For Cc1ccc(NC(=O)C(c2ccccc2)C2CCCC2)cc1 (centres undefined) the results were LASV entry inh 2%, HCV inhibitor -5%, HCMV inh -20, Marburg entry inh -29%, FBPA Giardia inh 5% and FMDV inh -27%.
CCOC(=O)C1(Cc2ccccc2)CCN(Cc2cccn2-c2cccnc2)CC1 was read as HCV inhibitor 13%, HCMV inh -15, FBPA Giardia inh -2% and FMDV inh inconclusive.
Screening Cc1ccc(N2C(=O)CSC23C(=O)N(CC(=O)Nc2ccc(C(C)C)cc2)c2ccccc23)cc1C (centres undefined) returned LASV entry inh -15%[46.1 µM], HCMV inh 25 and FMDV inh -23%.
Screening COc1ccc(CNC(=O)CSCc2cnn(-c3ccccc3)c2-n2cccc2)cc1OC returned LASV entry inh inconclusive, HCMV inh -80*, Marburg entry inh inconclusive and FMDV inh 16µM*.
Cc1cc(Cl)ccc1NC(=O)CN1CCC(C(O)(c2ccccc2)c2ccccc2)CC1 was read as LASV entry inh inconclusive, HCV inhibitor inconclusive, HCMV inh -67*, Marburg entry inh inconclusive, FBPA Giardia inh -3% and FMDV inh -21%.
Screening CCOc1ccccc1NC(=O)c1ccc(OCC)c([N+](=O)[O-])c1 returned LASV entry inh 14%, HCV inhibitor -24%, HCMV inh -65*, Marburg entry inh 15%, FBPA Giardia inh 2% and FMDV inh -22%.
CCOc1cccc2sc(Nc3nc4ccc(NC(C)=O)cc4s3)nc12 was read as LASV entry inh inconclusive, HCV inhibitor 4.5µM*, HCMV inh -90*, Marburg entry inh 10µM*, FBPA Giardia inh -10% and FMDV inh 0%.
For O=C(NCCc1ccccc1Cl)c1cc(COc2ccc(F)cc2F)on1 the results were HCV inhibitor 11µM* and FMDV inh -23%.
Screening COc1cccc(Nc2nc(N)nc(CCl)n2)c1 returned LASV entry inh inconclusive, HCV inhibitor inconclusive, HCMV inh -80*, Marburg entry inh inconclusive, FBPA Giardia inh -2% and FMDV inh 16%.
CCC(C)(C)NC(=O)c1ccccc1Oc1ccccc1 was read as LASV entry inh 5%[46.1 µM], HCV inhibitor 27%, HCMV inh -76*, Marburg entry inh inconclusive, FBPA Giardia inh 10% and FMDV inh -8%.
CCNC(=O)/C(C#N)=C/c1c(N(Cc2ccccc2)Cc2ccccc2)nc2ccccn2c1=O was read as LASV entry inh inconclusive, HCV inhibitor 11µM*, HCMV inh inconclusive, Marburg entry inh inconclusive, FBPA Giardia inh -1% and FMDV inh -25%.
`Cc1ccc(S(=O)(=O)NCC(Nc2cccc(Cl)c2)c2ccccc2)cc1` (centres undefined) gave LASV entry inh inconclusive, HCMV inh -103*, Marburg entry inh inconclusive and FMDV inh -1%.
`Cc1cccc(C#Cc2ccccc2)n1` gave LASV entry inh inconclusive, HCV inhibitor 1.1µM*, HCMV inh -65*, Marburg entry inh inconclusive, FBPA Giardia inh -1% and FMDV inh 37%.
For Cc1ccc2[nH]c3nc(CCCn4ccnc4-c4ccccc4)nnc3c2c1 the results were Marburg entry inh 4%[14.2 µM] and FBPA Giardia inh -3%[12.9 µM].
For O=C(NC(=S)Nc1ccc(N2CCCCC2)cc1)c1ccc2c(c1)OCCO2 the results were LASV entry inh inconclusive, HCV inhibitor 13%, HCMV inh inconclusive, Marburg entry inh 5%, FBPA Giardia inh -1% and FMDV inh -28%.
COc1cc(N/N=C/c2ccc(N(C)C)cc2)ncn1 was read as HCV inhibitor 4%, HCMV inh 70, FBPA Giardia inh -1% and FMDV inh -19%.
For Cc1cc(Nc2ccc(F)cc2)nc(-n2nc(C)cc2C)n1 the results were LASV entry inh -11%[46.1 µM], HCMV inh -83* and FMDV inh -10%.
COc1ccccc1C(=O)N[C@@H]1c2ccccc2C2(CCN(Cc3ccc(C)o3)CC2)[C@H]1O was read as FMDV inh -4%.
O=C(COc1ccccc1[N+](=O)[O-])Nc1ccc(NC(=O)c2cc3ccccc3o2)cc1 was read as LASV entry inh inconclusive, HCV inhibitor 11µM*, HCMV inh inconclusive, Marburg entry inh inconclusive, FBPA Giardia inh 5% and FMDV inh -18%.
For COc1ccc(/C=N/NC(=O)c2cccnc2)cc1CSc1nc2ccccc2s1 the results were LASV entry inh -24%, HCV inhibitor -10%, HCMV inh inconclusive, Marburg entry inh -17%, FBPA Giardia inh -3% and FMDV inh 35µM*.
COCCCNCCCCOc1cccc(Br)c1 was read as LASV entry inh 0%, HCV inhibitor inconclusive, HCMV inh -11, Marburg entry inh inconclusive, FBPA Giardia inh -11% and FMDV inh -15%.
For O=[N+]([O-])c1ccc(/C=N/n2cnc3ccccc32)s1 the results were LASV entry inh inconclusive, HCV inhibitor inconclusive, HCMV inh 48, Marburg entry inh inconclusive, FBPA Giardia inh 1% and FMDV inh -7%.
CCC[C@@H](/C=C/C(=O)OC(C)(C)C)NC(=O)C(F)(F)F was read as HCMV inh 21.
`CCN(CC)S(=O)(=O)c1ccc(NC(=S)NC(=O)C2CCC2)cc1` gave LASV entry inh -4%[46.1 µM], HCV inhibitor -4%, HCMV inh -12, Marburg entry inh inconclusive, FBPA Giardia inh -30% and FMDV inh 8%.
Screening COCc1c(C(=O)NC2CCCC2)cnn1-c1nccc(-c2cccs2)n1 returned FMDV inh 20%.
For COc1cccc(N2CC(NC(=O)Cc3cccs3)CC2=O)c1 (centres undefined) the results were LASV entry inh -23%[46.1 µM], HCMV inh 75 and FMDV inh -10%.
`Cc1cc2c(NC(=O)Nc3ccc(C(C)(C)C)cc3)cccc2nn1` gave HCV inhibitor 14µM*, HCMV inh 2, FBPA Giardia inh inconclusive and FMDV inh inconclusive.
Screening O=c1/c(=C/c2ccc(O)cc2)sc2n1CCCN=2 returned LASV entry inh inconclusive, HCV inhibitor 5%, HCMV inh -18, Marburg entry inh 6%, FBPA Giardia inh -2% and FMDV inh 34%.

High-throughput results: PubChem, National Center for Advancing Translational Sciences (NCATS)
